# B2AR arrestin: beta2AR (human) beta-arrestin recruitment activity; beta-arrestin recruitment to beta2AR, cell-based reporter; P07550; Potency, µM (doses to about 46.1 µM), inactives show at the top dose activation, hits mostly activators; hit rate 0.02% among 330,000;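 note: potency is the fitted concentration of half-maximal effect; 0% = DMSO controls and full agonism = EC100 isoproterenol or metaproterenol; nearly all actives have a fitted effect of over 65% in size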
# Target sequence (P07550 whole entry, looked up): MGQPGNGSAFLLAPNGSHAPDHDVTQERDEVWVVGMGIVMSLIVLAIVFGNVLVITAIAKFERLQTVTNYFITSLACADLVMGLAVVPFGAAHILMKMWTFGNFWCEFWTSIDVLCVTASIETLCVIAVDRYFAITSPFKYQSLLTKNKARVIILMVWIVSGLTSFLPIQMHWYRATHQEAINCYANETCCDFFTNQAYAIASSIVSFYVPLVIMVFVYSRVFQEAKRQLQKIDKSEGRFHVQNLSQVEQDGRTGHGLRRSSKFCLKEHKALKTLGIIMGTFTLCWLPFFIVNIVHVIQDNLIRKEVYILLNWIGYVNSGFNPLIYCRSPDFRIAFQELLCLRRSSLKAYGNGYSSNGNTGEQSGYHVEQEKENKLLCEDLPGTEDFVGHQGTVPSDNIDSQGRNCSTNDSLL
# RORg inh: blocks mouse ROR gamma transcriptional activity; P51450; Drosophila S2 Gal4-RORgamma UAS-luciferase reporter, 20 h; Potency, µM (top dose mostly 53.6 µM), for the others: top-dose activity change, negative = inhibition, actives largely listed as inhibitors; hit rate 5.4% among 310,000; note: potency is the fitted concentration of half-maximal effect; nearly all actives have a fitted effect of over 60% in size
#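 Luciferase reporter read in Schneider cells carrying Gal4-RORγ (mouse) and UAS-Photinus luciferase; cells given compound 1 h before 700 uM copper sulfate induction, then incubated 20 h at ambient temperature.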
# ELG1 DNA repair: inhibitors of ELG1-dependent DNA repair in HEK293T cells. HEK293T ELG1-luciferase reporter, luminescence, 16 h; DNA damage induced by 5-fluorouridine. Potency, µM (top dose mostly 46.1 µM), for inactives: at the top dose activity change, negative = inhibition, actives largely listed as inhibitors. hit rate 2.3% among 330,000; note: potency is the fitted concentration of half-maximal effect; nearly all actives have a fitted effect of over 55% in size
#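 HEK293T cells expressing luciferase-tagged ELG1 (2,000/well) received 5-Fluorouridine plus compound or DMSO for 16 hr at 37 °C. Luciferase was read by ONE-Glo luminescence after 30 min at room temperature.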
# VP16 counter: inhibits Gal4-VP16 luciferase reporter, ROR gamma counter-screen | Potency, µM (doses to about 53.6 µM), for inactives: at the highest dose activity, negative = inhibition, most hits filed as inhibitors | Drosophila S2 Gal4-VP16 UAS-luciferase, luminescence, 20 h | hit rate 3.5% among 310,000;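 note: Gal4-VP16 expression switched on by copper sulfate through the metallothionein promoter; potency is the fitted concentration of half-maximal effect; nearly all actives have a fitted effect of over 50% in size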
# TSHR antagonist: antagonists of human thyroid stimulating hormone receptor; hit rate 0.2% among 330,000; TSHR-expressing cells, TSH-stimulated cAMP HTRF, 2 h; active compounds read low; activity change, negative = inhibition, % at 11.5 µM; AID 504810;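 active = activity change below a set negative limit, meaning inhibition stronger than a set level, cut at about -70% in these data; inconclusive = activity change between two set negative limits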
#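 Freshly harvested TSHR cells receive pin-tooled compound, then EC80 TSH at 4nM final. After 2 hours at 37 deg C, antibody in lysis buffer and cAMP-d2 are added; 30 minutes at ambient temperature precede the HTRF read.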
# * marks the source's active call; other numbers are inactive results; ? = inconclusive; / = no result shown; [ ] = another dose, or the depositor's remark. Sampled rows, rich in hits. Any-hit rate of the full collection: about 7.5%. Unless noted, calls come from the whole dose curve; as a rule, active = well fitted curve in the direction sought with a large enough effect; inconclusive = small, poorly fitted or top-dose-only effect, or another doubt; inactive = no such curve, though single readings can be large; an effect the other way counts as inactive or inconclusive. Unless noted, % is set by controls: 0 for no effect and ±100 for the full control effect.
SMILES,B2AR arrestin,RORg inh,ELG1 DNA repair,VP16 counter,TSHR antagonist
Cc1cccc([C@H]2[C@@H]3C=CC(C)C[C@@H]3C(=O)N2Cc2ccccc2)c1 (some centres undefined),/,11%,/,-15%,/
CCN(Cc1ccccc1)C(=O)c1cc(S(=O)(=O)N2CCOCC2)cn1C,0%,-1%,17%,-13%,18
O=C(NC(=S)NCC1CCCO1)c1ccc(Cl)cc1 (centres undefined),-1%,11µM*,?,?,6
CCC(=O)[C@@]1(O)C(=O)N2C(=C3C(=O)OCCC31)N(Cc1ccccc1)C(C)=C(C(=O)OC)C2c1ccccc1 (some centres undefined),/,6%[10 µM],/,-5%[10 µM],/
CC(NC(=S)Nc1ccc(F)cc1)C(c1cccs1)N1CCOCC1 (centres undefined),-1%,4µM*,-1%,?,7
CCC(Sc1nc2ccccc2o1)C(=O)Nc1nnc(C)s1 (centres undefined),7%,13µM*,-5%,?,3
CCCCCn1c(=S)[nH]c2cc(C(=O)N3CCN(C(=O)OCC)CC3)ccc2c1=O,0%,?,2%,?,6
NC1=NN=C(N2N=C(c3ccccc3)CC2(O)C(F)(F)F)n2ncnc2C1 (centres undefined),0%,13µM*,-3%,?,-3
COC(=O)C1=NN(C(=O)c2cccc(Cl)c2)C(O)(C(C)(C)C)C1 (centres undefined),-1%,5µM*,15%,?,29
C/C(CC(=O)NC12CC3CC(CC(C3)C1)C2)=N\NC(=O)c1ccc(F)cc1,0%,18µM*,5%,?,3
CC1CCN(C2(O)C(=O)Nc3ccc([N+](=O)[O-])cc32)CC1 (centres undefined),-1%,-7%,10%,-6%,-10
COc1cc(-c2n[nH]c(=S)n2C(C)c2ccccc2)cc(OC)c1OC (centres undefined),0%,?,0%,13µM*,30
CNC(=O)N1CCC(C(=O)c2c(C)c(C)c(C)c(C)c2C)CC1,-1%,-7%,1%,-11%,3
O=C(c1ccncc1)N1CCC2(CC1)CCN(c1ccccn1)CC2,/,-9%,/,10%,/
CN(C)c1ccc(/C=C2\SC(N3CCCCC3)=NC2=O)cc1,-1%,23%[1.91 µM],?,?,6
Cc1cc(NC(=O)CS(=O)(=O)c2cn(Cc3cccc(F)c3)c3ccccc23)no1,0%,-3%,21µM*,-8%,-1
O=C(Cc1cccs1)NCc1ccc(Cl)cc1Cl,0%,32%,?,-8%,-3
CCCc1cc(C(=O)NNC(=S)NC2CCCCC2)cs1,0%,3.5µM*,16%,?,-2
COC(=O)C(=Cc1ccc(OCc2ccc([N+](=O)[O-])cc2)c(OC)c1)C(=O)OC,0%,16µM*,?,-9%[0.365 µM],-31
COC(=O)C(c1ccc(OC)c(OC)c1)C1c2ccccc2C=C(C)N1C(=O)OC (centres undefined),/,35%,/,-10%,/
CCOc1ccccc1-c1nnc2n1N=C(c1cc(OC)cc(OC)c1)CS2,/,?,/,16%,/
O=C(CO/N=C/c1c(Cl)cccc1Cl)NNC(=O)c1cccc(Cl)c1,0%,-16%,-3%,2%,-1
CC(C)CCCC(C)CCCC(C)CCCC(C)C(=O)O (centres undefined),/,3%,/,-13%,/
C[C@H](NC(=O)c1ccc2ccccc2c1)C(=O)N1CCC2(CC1)NCCc1[nH]cnc12,1%,-20%,0%,-3%,6
Cc1ccc(C(=O)Nc2ccccc2C(=O)NCc2ccco2)cc1S(=O)(=O)N1CCCCC1,6%,-7%,12µM*,?,-13
SMILES,B2AR arrestin,RORg inh,ELG1 DNA repair,VP16 counter,TSHR antagonist
Cc1cc(C(=O)NNC(=S)NCc2ccccc2)no1,7%,/,3%,/,13
Cn1cccc1/C=N\NC(=O)c1cncc(Br)c1,0%,13µM*,?,?,-2
O=C(N/N=C/c1ccccn1)c1cc(-c2ccccc2)nc2ccccc12,-1%,0.5µM*,25%,0.79µM*,6
CCOc1ccc(N(CC(=O)Nc2ccc(C)cc2)S(C)(=O)=O)cc1,0%,16%,?,-1%,9
CC(C)(C)C(=O)NCCCc1nc2ccccc2n1CCCOc1ccc(Cl)cc1,0%,-9%,23µM*,-8%,-16
Cc1cc(NC(=O)c2ccc(F)cc2F)n(-c2nc3ccccc3[nH]2)n1,0%,1.1µM*,27%,1.8µM*,2
Cc1ccc(S(=O)(=O)CC(CN2CCCCC2)N2CCCCC2)cc1 (centres undefined),0%,2.8µM*,?,-19%,21
CCC[C@H](N[C@@H](C)C(=O)N1[C@@H]2CCCC[C@H]2C[C@H]1C(=O)O)C(=O)OCC,/,-2%,/,-11%,/
C(=N\Nc1nc2ccccc2[nH]1)/c1ccc2c(c1)OCCO2,-1%,5.6µM*,?,?,-4
CC(c1ccc(Cl)cc1)n1c(-c2ccc3ccccc3n2)n[nH]c1=S (centres undefined),0%,1.8µM*,0%,4.5µM*,-8
CC1=C(C(=O)OC(C)C)C(c2ccsc2)NC(=O)N1C (centres undefined),0%,6%,-13%,0%,2
CC(=O)N1N=C(c2ccccc2)OC1c1ccc([N+](=O)[O-])s1 (centres undefined),6%,13µM*,?,?,5
O=C(Cc1ccccc1)Nc1scc(-c2ccccc2)c1C(=O)N1CCOCC1,0%,-1%,-8%,4%,-9
CCOc1ccc(S(=O)(=O)N2CCOCC2)cc1NC(=O)CSC(=S)N1CCCC1,-1%,/,-16%,/,11
Cc1cc(S(=O)(=O)NCC(c2ccc(F)cc2)N2CCN(C)CC2)ccc1F (centres undefined),0%,/,-22%,/,9
Cc1cc(C)c2nc(C(F)(F)F)nc(N3CCN(C(=O)c4ccco4)CC3)c2c1,/,1µM*,/,0.89µM*,/
CCn1c(-c2csc3ccccc23)n[nH]c1=S,0%,6.3µM*,15%,6.3µM*,-3
O=C(COc1ccc(S(=O)(=O)NC2CCCCC2)cc1)N1CCN(c2ccc(F)cc2)CC1,0%,-4%,9.2µM*,?,-8
CCCC1=NN2C(=N)/C(=C\c3ccc(OCCOc4ccc(NC(C)=O)cc4)c(OC)c3)C(=O)N=C2S1,0%,12%,13%,4%,-11
COc1cccc(C2=CC(c3cccc(OC)c3OC(F)F)n3nnnc3N2)c1 (centres undefined),5%,24%,?,1%,4
Cc1cccc(NC(=S)N2CCN(c3ccccc3)CC2)c1,0%,10µM*,6%,?,2
CC(C)(C)OC(=O)[C@H](Cc1ccccc1)NC(=O)c1nc[nH]c1C(=O)NCC(=O)OCc1ccccc1,0%,?,29%,?,-11

# Screens (PubChem)
